The structures appear in SMILES notation.

Seven compounds from ChEMBL document CHEMBL1961873, “Compounds: GSK PKIS; Assays: Nanosyn kinase panel” (2012) can be followed below.

Test [1] concerns the target T1, Tyrosine-protein kinase receptor TYRO3 (Homo sapiens) (UniProt Q06418).
T1 sequence (whole entry): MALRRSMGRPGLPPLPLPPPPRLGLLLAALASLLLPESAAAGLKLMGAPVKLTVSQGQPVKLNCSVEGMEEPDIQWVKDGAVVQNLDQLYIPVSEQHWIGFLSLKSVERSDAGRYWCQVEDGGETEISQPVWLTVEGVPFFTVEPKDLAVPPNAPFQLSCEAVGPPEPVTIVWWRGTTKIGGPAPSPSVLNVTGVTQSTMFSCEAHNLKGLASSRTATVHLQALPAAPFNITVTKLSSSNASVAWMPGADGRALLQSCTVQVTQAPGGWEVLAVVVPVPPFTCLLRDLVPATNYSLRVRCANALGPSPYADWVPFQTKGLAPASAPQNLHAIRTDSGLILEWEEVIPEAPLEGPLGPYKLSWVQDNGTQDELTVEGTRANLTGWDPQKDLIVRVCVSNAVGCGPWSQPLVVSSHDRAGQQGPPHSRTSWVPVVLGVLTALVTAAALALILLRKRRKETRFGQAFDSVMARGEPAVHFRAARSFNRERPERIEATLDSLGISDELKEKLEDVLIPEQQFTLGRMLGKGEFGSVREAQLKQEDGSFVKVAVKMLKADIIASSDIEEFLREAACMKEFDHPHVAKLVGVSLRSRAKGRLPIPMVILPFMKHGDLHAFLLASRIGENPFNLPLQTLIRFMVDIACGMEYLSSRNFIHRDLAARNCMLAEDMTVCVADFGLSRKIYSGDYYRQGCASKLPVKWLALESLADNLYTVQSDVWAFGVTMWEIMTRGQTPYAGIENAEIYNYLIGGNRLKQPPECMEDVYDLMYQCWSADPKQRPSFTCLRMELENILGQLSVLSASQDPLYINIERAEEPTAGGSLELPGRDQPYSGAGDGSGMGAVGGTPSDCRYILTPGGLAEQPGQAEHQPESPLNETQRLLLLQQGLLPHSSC
The conditions noted are these: at 1 µM.

For test [2], the target named is Tyrosine-protein kinase Yes (Homo sapiens) (UniProt P07947). As to conditions: at 0.1 µM.
Test [3] shares this target. As to conditions: at 1 µM.
The target in test [4] is T2, Tyrosine-protein kinase ZAP-70 (Homo sapiens) (UniProt P43403).
T2 sequence (whole entry): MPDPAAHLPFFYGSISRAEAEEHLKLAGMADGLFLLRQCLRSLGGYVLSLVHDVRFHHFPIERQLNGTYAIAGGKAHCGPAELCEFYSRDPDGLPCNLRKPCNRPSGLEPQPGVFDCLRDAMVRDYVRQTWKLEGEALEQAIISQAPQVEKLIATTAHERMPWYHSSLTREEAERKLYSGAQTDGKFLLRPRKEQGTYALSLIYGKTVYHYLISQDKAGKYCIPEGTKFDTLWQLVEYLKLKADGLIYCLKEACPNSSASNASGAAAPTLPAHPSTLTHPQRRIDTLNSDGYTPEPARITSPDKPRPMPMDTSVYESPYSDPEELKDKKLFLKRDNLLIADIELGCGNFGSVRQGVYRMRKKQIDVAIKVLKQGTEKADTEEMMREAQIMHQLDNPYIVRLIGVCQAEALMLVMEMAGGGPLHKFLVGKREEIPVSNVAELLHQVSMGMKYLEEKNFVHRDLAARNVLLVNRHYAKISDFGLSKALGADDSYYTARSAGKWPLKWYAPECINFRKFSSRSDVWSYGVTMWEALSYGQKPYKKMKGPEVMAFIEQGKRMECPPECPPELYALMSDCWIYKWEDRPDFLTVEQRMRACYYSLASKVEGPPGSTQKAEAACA
As to conditions: at 0.1 µM.

For test [5], the target named is T2, Tyrosine-protein kinase ZAP-70 (Homo sapiens). As to conditions: at 1 µM.
Test [6] concerns the target Serine/threonine-protein kinase B-raf (Homo sapiens) (UniProt P15056). The conditions noted are these: at 0.1 µM.
Test [7] shares this target. As to conditions: at 1 µM.
For test [8], the system named is Serine/threonine-protein kinase B-raf (Homo sapiens), P15056 [V600E]. The conditions noted are these: at 0.1 µM.
Test [9] shares this test system. As to conditions: at 1 µM.
For test [10], the target named is RAF proto-oncogene serine/threonine-protein kinase (Homo sapiens) (UniProt P04049). As to conditions: at 0.1 µM.
For test [11] the target is unchanged. The conditions noted are these: at 1 µM.
Test [12] concerns the target T3, Interleukin-1 receptor-associated kinase 4 (Homo sapiens) (UniProt Q9NWZ3).
T3 sequence (whole entry): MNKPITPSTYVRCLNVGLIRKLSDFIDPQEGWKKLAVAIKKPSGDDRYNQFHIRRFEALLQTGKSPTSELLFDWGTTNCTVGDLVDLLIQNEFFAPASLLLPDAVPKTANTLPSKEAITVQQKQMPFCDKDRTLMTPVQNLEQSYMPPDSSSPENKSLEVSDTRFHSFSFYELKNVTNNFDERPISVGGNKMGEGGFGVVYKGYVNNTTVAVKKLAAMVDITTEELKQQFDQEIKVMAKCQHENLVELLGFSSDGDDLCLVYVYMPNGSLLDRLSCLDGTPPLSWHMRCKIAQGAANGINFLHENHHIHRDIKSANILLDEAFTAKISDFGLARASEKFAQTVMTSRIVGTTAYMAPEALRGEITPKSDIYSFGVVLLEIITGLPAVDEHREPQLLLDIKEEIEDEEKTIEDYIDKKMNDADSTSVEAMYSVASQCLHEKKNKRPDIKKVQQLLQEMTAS
As to conditions: at 0.1 µM.

In test [13] the target is T3, Interleukin-1 receptor-associated kinase 4 (Homo sapiens). The conditions noted are these: at 1 µM.
For test [14], the target named is Leucine-rich repeat serine/threonine-protein kinase 2 (Homo sapiens) (UniProt Q5S007). The conditions noted are these: at 0.1 µM.
For test [15] the target is unchanged. As to conditions: at 1 µM.
The test system of test [16] is Leucine-rich repeat serine/threonine-protein kinase 2 (Homo sapiens), Q5S007 [G2019S]. As to conditions: at 0.1 µM.
For test [17] the test system is unchanged. The conditions noted are these: at 1 µM.

Sequence of Serine/threonine-protein kinase B-raf (Homo sapiens) (P15056 whole entry): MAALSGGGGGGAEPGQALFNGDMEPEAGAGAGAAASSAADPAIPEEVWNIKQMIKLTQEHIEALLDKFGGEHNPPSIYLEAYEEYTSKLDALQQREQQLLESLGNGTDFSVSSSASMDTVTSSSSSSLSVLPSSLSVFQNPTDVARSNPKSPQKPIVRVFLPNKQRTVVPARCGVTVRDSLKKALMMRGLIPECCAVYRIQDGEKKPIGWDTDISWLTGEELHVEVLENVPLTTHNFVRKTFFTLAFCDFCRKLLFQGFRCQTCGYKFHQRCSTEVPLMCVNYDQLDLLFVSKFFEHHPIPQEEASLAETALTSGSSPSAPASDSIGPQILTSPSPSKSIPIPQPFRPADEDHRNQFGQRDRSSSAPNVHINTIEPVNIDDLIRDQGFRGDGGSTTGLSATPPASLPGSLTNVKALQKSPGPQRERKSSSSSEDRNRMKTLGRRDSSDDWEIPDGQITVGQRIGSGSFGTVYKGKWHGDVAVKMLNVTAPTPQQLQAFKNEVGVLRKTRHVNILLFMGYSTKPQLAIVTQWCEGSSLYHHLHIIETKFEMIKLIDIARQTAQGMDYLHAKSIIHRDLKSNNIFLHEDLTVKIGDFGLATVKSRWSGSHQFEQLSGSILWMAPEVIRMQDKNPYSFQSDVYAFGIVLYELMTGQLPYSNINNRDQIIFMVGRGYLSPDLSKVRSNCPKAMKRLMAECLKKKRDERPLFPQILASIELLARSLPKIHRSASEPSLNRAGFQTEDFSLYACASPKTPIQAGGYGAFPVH
Sequence of Tyrosine-protein kinase Yes (Homo sapiens) (P07947 2-543 limits assumed): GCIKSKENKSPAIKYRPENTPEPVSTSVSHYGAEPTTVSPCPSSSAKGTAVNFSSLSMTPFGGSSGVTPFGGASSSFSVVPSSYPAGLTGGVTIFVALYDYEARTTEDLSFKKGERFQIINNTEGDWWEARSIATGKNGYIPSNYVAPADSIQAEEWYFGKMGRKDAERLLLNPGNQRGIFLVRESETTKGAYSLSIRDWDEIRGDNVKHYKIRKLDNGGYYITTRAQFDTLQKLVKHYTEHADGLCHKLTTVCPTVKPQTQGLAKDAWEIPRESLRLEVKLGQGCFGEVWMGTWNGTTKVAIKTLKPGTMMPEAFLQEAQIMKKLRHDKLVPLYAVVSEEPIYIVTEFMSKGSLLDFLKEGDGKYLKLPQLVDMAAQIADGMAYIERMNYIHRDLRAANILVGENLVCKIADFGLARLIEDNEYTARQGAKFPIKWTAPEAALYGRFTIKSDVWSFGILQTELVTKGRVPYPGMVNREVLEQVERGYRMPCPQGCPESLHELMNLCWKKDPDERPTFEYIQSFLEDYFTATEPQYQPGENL
Sequence of Leucine-rich repeat serine/threonine-protein kinase 2 (Homo sapiens), Q5S007 [G2019S] (Q5S007 whole entry G2019S): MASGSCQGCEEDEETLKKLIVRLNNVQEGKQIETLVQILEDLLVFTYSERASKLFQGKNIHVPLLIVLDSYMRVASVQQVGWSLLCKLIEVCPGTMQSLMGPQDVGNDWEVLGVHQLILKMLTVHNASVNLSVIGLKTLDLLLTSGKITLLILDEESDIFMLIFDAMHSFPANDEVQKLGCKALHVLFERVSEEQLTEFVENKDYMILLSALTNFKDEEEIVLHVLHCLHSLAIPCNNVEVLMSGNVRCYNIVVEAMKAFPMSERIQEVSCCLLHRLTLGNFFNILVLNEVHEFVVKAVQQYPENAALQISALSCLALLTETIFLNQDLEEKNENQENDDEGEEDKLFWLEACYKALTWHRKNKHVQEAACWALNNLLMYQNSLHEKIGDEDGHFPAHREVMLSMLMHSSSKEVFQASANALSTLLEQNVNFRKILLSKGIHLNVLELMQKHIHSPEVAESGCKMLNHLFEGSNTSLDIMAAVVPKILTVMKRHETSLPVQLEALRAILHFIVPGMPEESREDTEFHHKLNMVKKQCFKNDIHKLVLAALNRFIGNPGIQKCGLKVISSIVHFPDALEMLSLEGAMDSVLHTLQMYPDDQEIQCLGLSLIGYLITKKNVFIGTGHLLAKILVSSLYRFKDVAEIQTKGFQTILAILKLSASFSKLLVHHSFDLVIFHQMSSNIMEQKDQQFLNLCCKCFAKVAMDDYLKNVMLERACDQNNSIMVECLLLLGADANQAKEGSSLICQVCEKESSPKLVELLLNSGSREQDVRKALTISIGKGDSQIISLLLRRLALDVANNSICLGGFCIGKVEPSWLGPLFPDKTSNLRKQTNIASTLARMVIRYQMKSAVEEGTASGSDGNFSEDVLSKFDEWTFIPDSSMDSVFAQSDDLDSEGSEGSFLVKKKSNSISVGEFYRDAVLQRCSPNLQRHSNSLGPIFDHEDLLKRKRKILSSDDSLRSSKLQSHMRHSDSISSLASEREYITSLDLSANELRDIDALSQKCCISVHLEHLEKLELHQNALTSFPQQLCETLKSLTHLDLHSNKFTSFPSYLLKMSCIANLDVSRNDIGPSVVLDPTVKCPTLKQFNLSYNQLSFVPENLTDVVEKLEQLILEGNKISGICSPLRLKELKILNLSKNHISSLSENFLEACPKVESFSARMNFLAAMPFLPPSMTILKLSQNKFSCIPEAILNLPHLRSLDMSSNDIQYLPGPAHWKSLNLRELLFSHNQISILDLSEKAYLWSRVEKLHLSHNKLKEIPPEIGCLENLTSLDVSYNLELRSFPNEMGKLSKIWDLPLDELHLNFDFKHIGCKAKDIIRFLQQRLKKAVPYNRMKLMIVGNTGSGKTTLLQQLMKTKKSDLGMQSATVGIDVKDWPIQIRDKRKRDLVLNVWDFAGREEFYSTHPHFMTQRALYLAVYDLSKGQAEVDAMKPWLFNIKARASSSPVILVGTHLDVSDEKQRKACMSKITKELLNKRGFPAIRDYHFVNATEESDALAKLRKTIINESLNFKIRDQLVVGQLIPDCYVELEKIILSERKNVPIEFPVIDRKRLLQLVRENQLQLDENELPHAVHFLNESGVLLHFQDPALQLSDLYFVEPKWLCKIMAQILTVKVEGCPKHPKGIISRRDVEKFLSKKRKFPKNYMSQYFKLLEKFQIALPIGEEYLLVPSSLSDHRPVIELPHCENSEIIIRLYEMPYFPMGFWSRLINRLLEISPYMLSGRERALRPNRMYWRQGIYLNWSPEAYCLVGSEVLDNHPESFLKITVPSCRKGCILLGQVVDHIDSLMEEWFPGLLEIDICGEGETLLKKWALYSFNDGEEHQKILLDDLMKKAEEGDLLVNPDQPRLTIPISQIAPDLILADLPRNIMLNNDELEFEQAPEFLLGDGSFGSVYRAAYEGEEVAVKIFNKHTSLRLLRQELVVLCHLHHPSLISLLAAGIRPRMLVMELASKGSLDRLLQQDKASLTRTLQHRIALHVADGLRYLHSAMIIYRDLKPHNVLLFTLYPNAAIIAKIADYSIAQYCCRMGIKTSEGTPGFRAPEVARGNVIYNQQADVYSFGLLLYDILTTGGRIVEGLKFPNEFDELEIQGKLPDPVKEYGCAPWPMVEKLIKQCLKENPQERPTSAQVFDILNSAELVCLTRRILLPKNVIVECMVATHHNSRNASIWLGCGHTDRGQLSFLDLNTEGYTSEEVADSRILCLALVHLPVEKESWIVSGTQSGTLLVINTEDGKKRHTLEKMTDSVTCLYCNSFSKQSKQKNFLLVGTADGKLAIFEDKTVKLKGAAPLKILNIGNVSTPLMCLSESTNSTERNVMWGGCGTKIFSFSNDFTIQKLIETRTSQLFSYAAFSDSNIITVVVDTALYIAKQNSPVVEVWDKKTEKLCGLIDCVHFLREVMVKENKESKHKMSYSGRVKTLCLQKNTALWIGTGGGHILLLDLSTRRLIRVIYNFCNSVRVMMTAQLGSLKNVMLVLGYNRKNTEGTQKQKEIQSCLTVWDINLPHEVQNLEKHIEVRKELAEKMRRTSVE
Sequence of Leucine-rich repeat serine/threonine-protein kinase 2 (Homo sapiens) (Q5S007 whole entry): as the sequence (Q5S007 whole entry G2019S) above, with S2019G counted along it
Sequence of RAF proto-oncogene serine/threonine-protein kinase (Homo sapiens) (P04049 whole entry): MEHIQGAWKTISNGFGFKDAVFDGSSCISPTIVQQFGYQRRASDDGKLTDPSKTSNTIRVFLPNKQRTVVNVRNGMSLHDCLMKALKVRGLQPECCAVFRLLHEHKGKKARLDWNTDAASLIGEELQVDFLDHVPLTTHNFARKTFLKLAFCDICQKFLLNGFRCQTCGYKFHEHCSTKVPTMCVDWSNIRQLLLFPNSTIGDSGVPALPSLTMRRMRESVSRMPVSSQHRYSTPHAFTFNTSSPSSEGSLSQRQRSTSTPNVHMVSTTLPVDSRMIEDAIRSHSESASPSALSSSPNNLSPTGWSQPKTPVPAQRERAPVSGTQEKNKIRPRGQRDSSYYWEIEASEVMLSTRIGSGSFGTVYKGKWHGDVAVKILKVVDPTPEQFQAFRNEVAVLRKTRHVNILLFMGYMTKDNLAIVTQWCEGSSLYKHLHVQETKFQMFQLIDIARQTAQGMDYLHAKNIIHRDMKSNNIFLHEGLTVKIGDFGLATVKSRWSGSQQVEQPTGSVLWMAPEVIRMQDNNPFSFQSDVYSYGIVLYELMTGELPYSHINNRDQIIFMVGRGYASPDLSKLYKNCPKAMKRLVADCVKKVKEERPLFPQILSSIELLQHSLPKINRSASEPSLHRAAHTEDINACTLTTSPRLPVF
Sequence of Serine/threonine-protein kinase B-raf (Homo sapiens), P15056 [V600E] (P15056 whole entry V600E): as the sequence (P15056 whole entry) above, with V600E counted along it

As usually defined, the inhibition is the drop in the measured response relative to a control, in per cent. As for `CCc1ccc(Oc2nccc(-c3c(-c4ccc(F)cc4)ncn3C3CCNCC3)n2)cc1`, the inhibition in test [1] is 1.06%; in test [2] it was 4.27%; in [3], 7.31%; in [4], -0.22%; in test [5], -4.21%; in [6], 4.48%. For the same compound, the inhibition is 10.2% in test [7]; 4.23% in [8]; 8.72% in test [9]; 1.49% in test [10]; -0.51% in test [11]; 2.21% in test [12]. In addition, the inhibition in test [13] was found to be 2.52%; in test [14], 0.68%; in [15] it was 6%; in test [16], 3.1%; in test [17] it was 6.63%.
For the compound `CCN(CC)Cc1ccc(Nc2nccc(-c3cnn4ncccc34)n2)cc1`, the inhibition is 18.2% in [1]; 4.42% in [2]; 22.5% in [3]; -3.68% in [4]; -4.19% in test [5]; 7.03% in test [6]. The inhibition in [7] stood at 17.7%; in test [8] it was 4.68%; in test [9] it was 14%; in [10] it was 0.49%; in test [11], 1.56%; in test [12] it was 1.17%. The inhibition in test [13] is 3.85%; in [14] it was -6.19%; in test [15], 8.65%; in test [16], 0.1%; in test [17], 19%.
As for `CN1CCN(CCCNc2nc3ccc(Oc4ccc(NC(=O)Nc5cc(C(F)(F)F)ccc5F)cc4)cc3[nH]2)CC1`, the inhibition was 19.1% in test [1]; -0.61% in [2]; -1.74% in [3]; -0.98% in [4]; 2.82% in test [5]; 2.28% in test [6]. Besides, the inhibition in test [7] is 13.7%; in test [8] it was 2.94%; in test [9] it was 16.6%; in test [10], 2.41%; in test [11] it was -5.93%; in test [12], -3.98%. Further, the inhibition turned out to be 1.11% in test [13]; 0.2% in test [14]; 9.72% in test [15]; 0.21% in test [16]; 4.43% in [17].
For the compound `CCC(=O)Nc1ccc(C)c(-c2ccc(C(=O)NCC3CC3)cc2)c1`, the inhibition in test [1] is 2.68%; in test [2] it was 3.12%; in test [3] it was 4.01%; in test [4], -4.93%; in test [5] it was 1.46%; in test [6], 4.61%. Also, the inhibition is 4.76% in test [7]; 3.97% in [8]; 4.63% in test [9]; 2.89% in test [10]; -0.29% in test [11]; 1.62% in test [12]. Besides, the inhibition in [13] is 2.19%; in test [14], -0.86%; in [15], 1.68%; in test [16], 0.68%; in test [17], 2.28%.
Regarding `CS(=O)(=O)CCNCc1cc(-c2cc3c(Nc4ccc(OCc5cccc(F)c5)c(Cl)c4)ncnc3s2)cs1`, the inhibition is 4.28% in [1]; 3.05% in test [2]; 6.33% in [3]; 2.63% in test [4]; 1.06% in [5]; 6.76% in test [6]. In addition, the inhibition was 9.8% in [7]; 4.4% in test [8]; 5.09% in test [9]; 2.35% in [10]; -3.41% in test [11]; 2.58% in test [12]. Moreover, the inhibition is 3.31% in test [13]; 0.31% in test [14]; 4.51% in test [15]; 1.2% in test [16]; 5.39% in test [17].
Turning to `COc1ccc2cc(-c3c(-c4ccncc4)nc(-c4ccc([S+](C)[O-])cc4C)n3C)ccc2c1` (centres undefined), the inhibition in test [1] was 2.2%; in test [2] it was 3.84%; in test [3], 21.3%; in [4], -0.83%; in test [5], -0.09%; in test [6], 0.29%. Also, the inhibition in test [7] is -0.78%; in [8] it was -0.1%; in test [9], -0.41%; in test [10] it was -0.64%; in [11], 2.82%; in [12] it was -4.88%. Also, the inhibition is -0.25% in test [13]; -0.88% in test [14]; 0.64% in test [15]; 0.88% in [16]; 4.04% in test [17].
Take `Fc1ccc(-c2ncn(C3CCNCC3)c2-c2ccnc(Oc3ccc4c(c3)OCO4)n2)cc1`: the inhibition is 3.42% in [1]; 3.41% in [2]; 3.52% in [3]; 0.26% in [4]; -6.92% in [5]; 7.39% in test [6]. For the same compound, the inhibition in [7] was 12.7%; in [8], 6.25%; in test [9], 8.22%; in test [10], 1.31%; in [11], -0.17%; in [12], 2.54%. Also, the inhibition in test [13] worked out at 2.7%; in [14], 5.57%; in test [15], 11.2%; in test [16] it was 6.45%; in [17], 10.9%.
